This is an account of results in PubChem BioAssay AID2551 (National Center for Advancing Translational Sciences (NCATS), 2010).

Among all 310,000 compounds or so, about 17,000 (5.5%) were called active. Not shown: some 11% with an inconclusive outcome. Calls come from the whole dose curve; as a rule, active = well fitted inhibition curve with a large enough effect; inconclusive = small, poorly fitted or top-dose-only effect, or effect the other way; inactive = no such curve, though single readings can be large or run the other way. The entries come from a sample that favours actives as a whole. Entries that show only a call come without a potency.
Potency is the fitted concentration of half-maximal effect.

For this assay, the target named is Nuclear receptor ROR-gamma (Mus musculus) (UniProt P51450). Nature of the assay: qHTS for inhibitors of ROR gamma transcriptional activity. Note: nearly all actives have a fitted effect of over 60% in size. The settings on record: Drosophila S2 Gal4-RORgamma UAS-luciferase reporter, 20 h; series mostly up to 53.6 µM. An outline of the steps: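 In this cell-based reporter format, copper sulfate (700 uM final) drives Gal4–ROR gamma fusion expression from a metallothionein promoter in Drosophila Schneider cells; compounds preincubated 1 hr, reporter read after 20 hr at ambient temperature.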
Chain of Nuclear receptor ROR-gamma (Mus musculus) (P51450 whole entry, looked up, the tested form may be a part): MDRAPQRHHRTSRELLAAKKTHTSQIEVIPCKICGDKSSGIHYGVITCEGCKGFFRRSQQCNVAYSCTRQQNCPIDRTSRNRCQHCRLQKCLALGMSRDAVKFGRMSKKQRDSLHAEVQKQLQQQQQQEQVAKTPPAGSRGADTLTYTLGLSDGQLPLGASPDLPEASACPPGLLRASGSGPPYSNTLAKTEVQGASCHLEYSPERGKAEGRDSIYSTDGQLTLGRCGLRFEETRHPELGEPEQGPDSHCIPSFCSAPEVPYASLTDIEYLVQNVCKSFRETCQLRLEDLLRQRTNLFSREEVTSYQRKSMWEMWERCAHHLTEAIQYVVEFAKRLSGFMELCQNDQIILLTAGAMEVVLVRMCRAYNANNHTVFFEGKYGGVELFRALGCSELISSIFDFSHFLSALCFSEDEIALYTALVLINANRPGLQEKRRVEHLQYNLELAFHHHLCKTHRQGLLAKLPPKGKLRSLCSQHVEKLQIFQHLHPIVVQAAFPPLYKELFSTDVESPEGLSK
Turning to `COc1cccc(OC)c1C(=O)NC(=S)N1C[C@H]2C[C@H](C1)c1cccc(=O)n1C2`, the Potency entry was “inactive”.
To `Cc1nc2ccccn2c1P(=S)(N1CCCCC1)N1CCCCC1` belongs 7.08 µM (active).
To `CO[C@H]1[C@@H](O)[C@@H](C)O[C@H](O[C@H]2[C@H](Oc3cccc4c(O)c5c(=O)oc6ccc(C)c7c(=O)oc(c34)c5c67)O[C@H](C)[C@H](O)[C@@H]2O)[C@@H]1O` belongs 11.2 µM (active).
To `CCCCC#N` belongs “inactive”.
Regarding `CC[N+](C)(CC)CCC[n+]1c(-c2ccccc2)c2cc(N)ccc2c2ccc(N)cc21`, the Potency is 3.16 µM (active).
To `Cc1ccc(-n2c(O)c(C=NCC3CCCO3)c(=O)[nH]c2=O)c(C)c1` (centres undefined) belongs “inactive”; to `CCCCC/C=C\C/C=C\C/C=C\CCCCCCC(=O)NCCO`, “inactive”.
In the case of `CN1CCN(C(=O)O[C@@H]2c3nccnc3C(=O)N2c2ccc(Cl)cn2)CC1` it was “inactive”; in that of `Cc1ncsc1CCCl`, “inactive”.
To `CC(C)(O)c1[se]c2ccccc2c1I` belongs “inactive”; to `CCCCC(=O)N/N=C/c1c(O)n(CC)c(=S)n(CC)c1=O`, 2 µM (active); to `Cn1c(O)c(C=NCCCC(=O)O)c(=O)n(C)c1=O`, “inactive”.
For `CC(=C1C(=O)c2ccccc2C1=O)N1CCN(CCN=Cc2c(O)n(C)c(=O)n(C)c2=O)CC1`, the Potency was 7.08 µM (active).
To `Cn1c(O)c(C=NCCN2CCNCC2)c(=O)n(C)c1=O` belongs “inactive”; to `COC(=O)c1ccc2[se]c(CC3CCCCC3)c(I)c2c1`, “inactive”.
In the case of `N[C@H](Cc1o[nH]c(=O)c1Cl)C(=O)O` it was “inactive”; in that of `CC(C)(c1ccc(OC[C@@H]2CO2)cc1)c1ccc(OC[C@H]2CO2)cc1`, “inactive”.
`CCN(CC)c1nc(C)cc(OP(=S)(OC)OC)n1`: the Potency entry was “inactive”.
In the case of `O=[N+]([O-])c1ccc(Cl)c(Cl)c1` it was “inactive”; in that of `CCCCC/C=C\C/C=C\C/C=C\C/C=C\CCCCCC(=O)NCCO`, “inactive”.
Consider `COc1cccc(C(=O)N2C[C@H]3C[C@@H](C2)c2cccc(=O)n2C3)c1`, for which the Potency entry was “inactive”.
To `CC(=O)OC1C2CCC3C1(CC(O)[C@@]1(O)[C@@H](CC(O)C1(C)C)[C@]3(C)O)C[C@@]2(C)O` (some centres undefined) belongs “inactive”.
In the case of `CN1CCN(c2cc(N3CCNCC3)ccc2[N+](=O)[O-])CC1` it was “inactive”; in that of `N#CCCCl`, “inactive”.
